A number with no mark means an inactive call.

The text below walks through data of the supplement of paper PMC11172423.

The test system of experiment [1] is Falciformispora senegalensis CBS197.79. Put plainly: growth relative to untreated control; higher = less inhibition, active = 20 or less. The gist of the method: (§1)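 Viability readout used either MTS (2 h, 490 nm) or resazurin (600 nm). Before this, hyphal fragments of M. mycetomatis MM55 or F. senegalensis CBS197.79 in colourless RPMI 1640 with L-glutamine and MOPS (68–72% transmission at 660 nm) had been exposed in 96-well plates to compound at 100 or 25 µM for 7 days at 37 °C. Growth denotes metabolic activity relative to the untreated growth control, with a medium-plus-dye blank subtracted from both.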

Experiment [2] deals with Madurella mycetomatis MM55. The experiment is described as above. The gist of the method:
as §1

Regarding `Cc1ccc(NC(=O)c2ccc(CN3CCN(C)CC3)cc2)cc1Nc1nccc(-c2cccnc2)n1`, the growth in experiment [1] (25 µM) is 95.1%; in experiment [1] (100 µM), 103%; in experiment [2] (25 µM), 86%; in experiment [2] (100 µM), 70.7%.

As to `CN(C)C[C]1[CH][CH][CH][C]1CNc1ccnc2cc(Cl)ccc12.[CH]1[CH][CH][CH][CH]1.[Fe]`, the growth is 59.2% in experiment [1] (25 µM) and 58% in experiment [1] (100 µM).

Turning to `Fc1ccc([C@@H]2CCNC[C@H]2COc2ccc3c(c2)OCO3)cc1`, the growth in experiment [1] (25 µM) was 101%; in experiment [1] (100 µM) it was 15.3% (active).

In the case of `COc1ccc(C(=O)N2CCC3(CC2)C(=O)N(CC(=O)NCC2CCCCC2)CN3c2ccccc2)c(OC)c1`, the growth was 91.9% in experiment [1] (25 µM) and 85.8% in experiment [1] (100 µM).

`Cc1cc(Cl)ccc1NC(=S)N(C)C`: the growth is 98.6% in experiment [1] (25 µM) and 88.2% in experiment [1] (100 µM).

With `CO[C@H]1C[C@H](O[C@H]2[C@H](C)O[C@@H](O[C@@H]3/C(C)=C/C[C@@H]4C[C@@H](C[C@]5(C=C[C@H](C)[C@@H](C6CCCCC6)O5)O4)OC(=O)[C@@H]4C=C(C)[C@@H](O)[C@H]5OC/C(=C\C=C\[C@@H]3C)[C@]54O)C[C@@H]2OC)O[C@@H](C)[C@@H]1O`, the figures for the growth in experiment [1] (25 µM) and in experiment [1] (100 µM) were 93.1% and 88.5%, respectively.

On to `O=C(Nc1cccc(Cl)c1)c1ccnc(N2CCC(N3CCCC3)CC2)c1`, for which the growth in experiment [1] (25 µM) is 95.5%; in experiment [1] (100 µM), 28.1%.

As for `Cc1cnc2nc(NC3COc4ccccc43)nc(NC(C3CC3)C3CC3)c2c1` (centres undefined), the growth was 83.2% in experiment [1] (25 µM) and 33.4% in experiment [1] (100 µM).

On to `Nc1nonc1-c1nc2c(-c3cccc(Cl)c3)nccc2n1CCCNC(=O)Cc1ccc(Cl)cc1`, for which the values for the growth in experiment [1] (25 µM) and in experiment [1] (100 µM) were 90% and 110%, respectively.

Turning to `CC(C)NCc1cccc(-c2ccc(NC(=O)c3cccc(C#N)c3)cc2)c1`, the growth in experiment [1] (25 µM) is 86.2%; in experiment [1] (100 µM), 27.9%.

`C[C@H](Cn1cnc2c(N)ncnc21)OCP(=O)(O)O`: the growth in experiment [1] (25 µM) is 105%; in experiment [1] (100 µM) it was 107%; in experiment [2] (25 µM) it was 89.4%; in experiment [2] (100 µM) it was 81.3%.

In the case of `O=C(c1ccc(Nc2nccc(-c3ccc(Cl)cc3)n2)cc1)N1CCS(=O)(=O)CC1`, the results for the growth in experiment [1] (25 µM) and in experiment [1] (100 µM) were 80.5% and 98.8%, respectively.

For `Cc1ccccc1-c1noc(-c2ccccc2)n1`, the growth in experiment [1] (25 µM) is 92.9%; in experiment [1] (100 µM), 86.5%; in experiment [2] (25 µM), 93.4%; in experiment [2] (100 µM) it was 60.5%.

Consider `O=C(Nc1ccc([N+](=O)[O-])cc1Cl)c1cc(Cl)ccc1O`, for which the growth in experiment [1] (25 µM) and in experiment [1] (100 µM) was 0% (active) in each case.

As to `CCOC(=O)c1c(CSc2ccccc2)n(C)c2cc(Br)c(O)c(CN(C)C)c12`, the growth is 103% in experiment [1] (25 µM) and 97.8% in experiment [1] (100 µM).

As for `CC(C)n1ncc2c(C(=O)N3CCCc4ccccc43)cc(-c3ccccc3)nc21`, the values for the growth in experiment [1] (25 µM) and in experiment [1] (100 µM) were 82.5% and 89.8%, respectively.

As to `CC(N)CCn1c(Nc2cc(Cl)cc(C(F)(F)F)c2)nc2cnc(NC3CCCC3)nc21` (centres undefined), the growth was 10.9% (active) in experiment [1] (25 µM), 17.2% (active) in experiment [1] (100 µM), 11.2% (active) in experiment [2] (25 µM) and 7.25% (active) in experiment [2] (100 µM).

Turning to `CO[C@@H]1[C@H](N(C)C(=O)c2ccccc2)C[C@H]2O[C@]1(C)n1c3ccccc3c3c4c(c5c6ccccc6n2c5c31)C(=O)NC4`, the growth was 113% in experiment [1] (25 µM), 89.5% in experiment [1] (100 µM), 77.9% in experiment [2] (25 µM) and 87.3% in experiment [2] (100 µM).

Turning to `NS(=O)(=O)OC[C@@H]1C[C@@H](n2ccc3c(N[C@H]4CCc5ccccc54)ncnc32)C[C@@H]1O`, the growth in experiment [1] (25 µM) is 112%; in experiment [1] (100 µM), 101%; in experiment [2] (25 µM), 85%; in experiment [2] (100 µM), 99.5%.

For the compound `CCCCC(=O)N(Cc1ccc(-c2ccccc2-c2nn[nH]n2)cc1)[C@H](C(=O)O)C(C)C`, the growth in experiment [1] (25 µM) is 103%; in experiment [1] (100 µM), 107%; in experiment [2] (25 µM), 82.1%; in experiment [2] (100 µM), 83.4%.

For `Cc1cc(Nc2cc(N)ncn2)c(=O)n2c1C(=O)NC21CCCCC1`, the growth in experiment [1] (25 µM) was 111%; in experiment [1] (100 µM) it was 107%; in experiment [2] (25 µM), 85.9%; in experiment [2] (100 µM), 84.7%.

With `CN(C)C(=N)N=C(N)N`, the growth in experiment [1] (25 µM) is 104%; in experiment [1] (100 µM), 105%; in experiment [2] (25 µM), 87%; in experiment [2] (100 µM), 87.2%.

On to `CN(C)CCCN1c2ccccc2CCc2ccc(Cl)cc21`, for which the growth in experiment [1] (25 µM) is 51.5%; in experiment [1] (100 µM), 12.5% (active); in experiment [2] (25 µM) it was 38.1%; in experiment [2] (100 µM), 3.39% (active).

Consider `COc1cc(OC)c2c(O)nc(-c3cc(C)c(OCCO)c(C)c3)nc2c1`, for which the growth in experiment [1] (25 µM) was 103%; in experiment [1] (100 µM) it was 97.6%; in experiment [2] (25 µM) it was 103%; in experiment [2] (100 µM), 72.7%.

Consider `Cc1cc(OCCN2CCOCC2)nn1-c1ccc2ccccc2c1`, for which the growth in experiment [1] (25 µM) is 105%; in experiment [1] (100 µM), 103%; in experiment [2] (25 µM), 85.8%; in experiment [2] (100 µM), 65%.
